This passage reports outcome and AC50 results from PubChem BioAssay (EPA / NIEHS).

Inconclusive results are not listed. Activity calls are given as the source filed them. The calls were made as follows: active = hit-call score of the fitted dose curve at least 0.9, where 1 is the maximum; inconclusive = response in the unintended direction; inactive = score below 0.9.

The nature of this assay: ACEA_ER_AUC_viability: ACEA Biosciences xCELLigence Real-Time Cell Analysis on Estrogen Receptor Agonism for Viability (AID 2283782).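 Also: continuous compound exposure with impedance area under curve over 80 h; hit means loss of impedance signal meaning reduced cell growth or viability.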 Put shortly: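 T-47D human breast cells in phenol red-free RPMI1640 with 10% charcoal-stripped FBS were dosed with an 8-point 1:4 dilution series from 100 uM top final concentration, in duplicate. Impedance-based growth was followed for 80 h; AUC analysed versus DMSO.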
Regarding `C=CC(C)(CCC=C(C)C)OC(=O)CC(C)C` (stereo not given), the call was inactive. Turning to `CC(CC=O)CCCC(C)(C)O` (stereo not given), the result was inactive.

Take `O=C1CCCN1CCO`: the result was inactive.

With `CC(C)CCCC(C)CC=O` (stereo not given), the result was inactive.

Regarding `C[Si](C)(CCCN)O[Si](C)(C)CCCN`, the AC50 is 55.9 µM (active). For the molecule `C=CCOCC(O)CCl` (stereo not given), the molecule was called inactive.

In the case of `Nc1ccc(N=Nc2ccccc2)c(N)n1`, the call was inactive. For the molecule `COCCOCCOCCOCCOC`, the result was inactive. Regarding `COC(=O)c1sccc1S(N)(=O)=O`, the result was inactive. With `CCOC(=O)[C@H](C)O`, the molecule was called inactive.
